Screens: PubChem, several laboratories
VHR inh abs: DUSP3 (human) phosphatase inhibition; P51452; recombinant VHR phosphatase, pNPP absorbance; inhibition, % at 13.3 µM; hit rate 0.52% among 290,000; in the data active means inhibition above about 50%
Target sequence (P51452 whole entry, looked up): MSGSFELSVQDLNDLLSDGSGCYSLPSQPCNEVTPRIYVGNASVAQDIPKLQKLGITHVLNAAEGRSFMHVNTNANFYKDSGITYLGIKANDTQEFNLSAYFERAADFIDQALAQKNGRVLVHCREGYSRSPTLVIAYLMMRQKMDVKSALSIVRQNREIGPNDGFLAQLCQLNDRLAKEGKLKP
PriA SSB inh: inhibitors of Klebsiella pneumoniae PriA binding to SSB C-terminal tail; AlphaScreen SSBct-PriA binding, biotinylated peptide; inhibition, % at 33 µM; hit rate 0.6% among 430,000; in the data active means inhibition mostly above about 37%, no sharp cut-off; inactive means mostly below about 20%;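 further: plate controls were negative control peptide for no effect and reference peptide for full effect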
TcdB inh: TcdB glycohydrolase inhibition | P18177 | TcdB glycohydrolase enzymatic assay, plate reader | inhibition, % at 9.99 µM | hit rate 0.24% among 350,000; in the data active means inhibition above about 10%
CCHF vOTU inh: CCHFV vOTU protease inhibition; Pep-AMC fluorescence; AID 651958; inhibition, % at 11.5 µM; hit rate 0.55% among 370,000; in the data active means inhibition above about 30%; further: 0% = vehicle wells with enzyme and 100% = no enzyme wells
SARS 3CLpro inh: SARS-CoV 3CLpro protease inhibition; P0C6X7; recombinant SARS-CoV 3CLpro, quenched FRET peptide cleavage; inhibition, % at 6 µM; hit rate 0.14% among 290,000; in the data active means inhibition above about 12%
BH1578 lux ind: quorum light induction in luxS cqsA deficient V. cholerae | V. cholerae BH1578 lux reporter, luminescence, 6 h | activation, % at 18.7 µM | hit rate 0.16% among 350,000; in the data active means activation mostly above about 9.7%, no sharp cut-off
* marks the source's active call; other numbers are inactive results; i = inactive; x = not tested or not shown; ! = not confirmed by another sample. Only some compounds are listed: those with a hit (about 1.3% of all), similar ones and a draw of the others.

SMILES	VHR inh abs	PriA SSB inh	TcdB inh	CCHF vOTU inh	SARS 3CLpro inh	BH1578 lux ind
Cc1ccc(C(=O)OCC(=O)c2cc(C)n(CC3CCCO3)c2C)cc1 (stereo not drawn)	12	6	16*	-4	-3	i
C#CCSc1nc2sc3c(c2c(=O)n1C)CCC3	58*	-10	0	12	-4	i
Cc1ccccc1NC(=O)CSc1n[nH]c(-c2ccccn2)n1	17	106*	0	24	0	0
O=C(NNC(=O)c1ccc2ccccc2c1)c1cccc(F)c1	x	-8	0	-2	x	-1
CCOc1ccccc1NC(=O)c1ccc2c(c1)C(=O)N(CC)C2=O	40	100*	-1	-16	-5	i
O=C(Cc1cc(=O)[nH]c(SCc2ccccc2)n1)NCCc1ccccc1	x	-4	x	x	x	x
Cc1cc(S(=O)(=O)N2CCOC23CCN(C(=O)c2ccc(Br)o2)CC3)ccc1F	x	-11	x	x	x	x
CCN1CCN(c2oc(COc3ccc(Cl)cc3)nc2C#N)CC1	5	2	0	3	-1	-1
Clc1ccc2nc(CN3CCCc4ccccc43)cn2c1	-10	43*	3	8	1	i
S=c1[nH]nc(-c2ccccn2)n1/N=C/c1cccs1	5	x	4	-9	5	-3
COc1ccc2sc(N(CCCN(C)C)C(=O)c3ccc(S(=O)(=O)N4CCCc5ccccc54)cc3)nc2c1	x	36*!	2	3	x	-1
COc1cc(NS(=O)(=O)c2ccc(NC(=O)/C(=C/c3ccccc3Cl)NC(=O)c3ccccc3)cc2)nc(OC)n1	8	-3	x	13	5	-1
O=[N+]([O-])c1cccnc1Sc1ncccc1O	x	35	x	x	x	x
Cc1ccc(CNC(=O)CN2C(=O)NC(C)(c3ccccc3Cl)C2=O)cc1 (stereo not drawn)	53*	-10	1	-1	2	i
Cc1cccnc1NCc1ccc(O)c2ncccc12	2	57*	x	-6	-3	i
CCOC(=O)Nc1ccc2c(c1)N(C(=O)CC)CCC2	x	5	x	x	x	x
COc1ccc(S(=O)(=O)Nc2ccc3c(c2)NC(=O)C(C)(C)CO3)cc1F	x	0	x	x	x	x
Nc1nc(CSc2nc3ccccc3s2)nc(N2CCOCC2)n1	53*	-11	-1	14	3	i
NC1CC(=O)N(c2ccccc2)C1 (stereo not drawn)	x	2	x	x	x	x
CCOC(=O)C1CCN(C(=O)Nc2ccc3nc(-c4ccco4)c(-c4ccco4)nc3c2)CC1	56*	7	x	x	-4	i
O=C(Nc1ccc(C(=O)NCCCN2CCCCC2)cc1)C1=CSCCO1	57*	-12	2	1	-1	i
CNc1ncnc2c1cnn2-c1ccccc1	x	21	x	x	x	x
C[C@H]1CN([C@@H](C)CO)S(=O)(=O)c2ccc(C#Cc3ccncc3)cc2O[C@H]1CN(C)C(=O)C1CC1	x	x	5	x	x	x
COc1ccc(NC(=O)CN(C)C(=O)c2ccccc2OC)cc1	51*	-3	1	-9	-1	i
CCn1c(=S)[nH]c2c(=O)n(C)c(=O)n(C)c21	x	-10	46*	8	x	-6
SMILES	VHR inh abs	PriA SSB inh	TcdB inh	CCHF vOTU inh	SARS 3CLpro inh	BH1578 lux ind
COc1ccc(N(C)S(=O)(=O)c2ccsc2-c2nc(-c3ccccc3C)no2)cc1OC	x	-6	x	x	x	x
O=C(NCC(c1ccc(F)cc1)N1CCOCC1)c1cccc(Br)c1 (stereo not drawn)	11	42*	1	-18	-3	-1
Nc1nc(N2CCCCC2)nc(N2CCCCC2)n1	52*	-8	x	7	0	6
CN1C(=O)c2cc(NC(=O)c3cccc(F)c3)ccc2OC[C@@H]2O[C@@H](CC(=O)NCC3CCCCC3)CC[C@@H]21	x	x	10*	x	x	x
Cc1nn(C)c(C)c1C(=O)NCc1nnc2ccc(-c3cccs3)nn12	x	-5	x	x	x	x
CC(=NNC(=S)N1CCCCC1)c1cccc(C)n1	x	-7	0	-12	x	2
CCn1c(C)cc(/C=C2\NC(=O)N(CC(=O)Nc3cccc(C)c3)C2=O)c1C	13	-4	x	28	-3	-4
CN(C)c1cncc(O[C@H]2CCN(C(=O)c3cccc4c3OCCO4)C2)n1	x	1	x	x	x	x
COc1ccc(-c2nc(C#N)c(N3CCCN(C)CC3)o2)cc1	x	69*	x	x	x	x
O=C(Cc1csc(SCc2ccc(F)cc2)n1)NCCc1c[nH]c2ccccc12	x	20	x	x	x	x
CCn1ccnc1CN(C)C(=O)c1cc(COc2ccc(OC)c3ccccc23)on1	21	39*	2	17	0	1
CCOc1ccccc1NC(=O)Cn1cnc2c(-c3ccncc3)nsc2c1=O	x	-14	x	x	x	x
